In PubChem BioAssay AID602292 (National Center for Advancing Translational Sciences (NCATS), 2012):
Among all 1,300 compounds or so, about 380 (29%) were called active. Inconclusive results (about 37%) are left out. Some of the results follow. A number with no mark means an inactive call. Calls come from the whole dose curve; as a rule, active = well fitted inhibition curve with a large enough effect; inconclusive = small, poorly fitted or top-dose-only effect; inactive = flat fitted curve, though single readings scatter.

target: Thyrotropin receptor (Homo sapiens) (UniProt P16473); test: qHTS for antagonists of the Thyroid Stimulation Hormone Receptor: Hit Validation in Primary Screen; settings: TSHR-expressing cells, cAMP antagonist mode; series mostly up to 58 µM; activity change, negative = inhibition: at the top concentration; note: nearly all actives have a fitted effect of over 80% in size;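 for activity change, negative = inhibition: cells stimulated with TSH at EC80 of 4 nM during compound exposure; cAMP by competitive HTRF where cellular cAMP lowers the 665 nm FRET signal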
In short: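 Competitive HTRF detected cAMP in lysates of TSHR cells, read 30 minutes after antibody and d2 addition at room temperature. Before lysis, cells had 2 hours at 37 deg C with compound plus EC80 TSH, 4nM final.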
% is set by controls: 0 for no effect and ±100 for the full control effect; potency is the fitted concentration of half-maximal effect.

Thyrotropin receptor (Homo sapiens), sequence (P16473 whole entry, looked up): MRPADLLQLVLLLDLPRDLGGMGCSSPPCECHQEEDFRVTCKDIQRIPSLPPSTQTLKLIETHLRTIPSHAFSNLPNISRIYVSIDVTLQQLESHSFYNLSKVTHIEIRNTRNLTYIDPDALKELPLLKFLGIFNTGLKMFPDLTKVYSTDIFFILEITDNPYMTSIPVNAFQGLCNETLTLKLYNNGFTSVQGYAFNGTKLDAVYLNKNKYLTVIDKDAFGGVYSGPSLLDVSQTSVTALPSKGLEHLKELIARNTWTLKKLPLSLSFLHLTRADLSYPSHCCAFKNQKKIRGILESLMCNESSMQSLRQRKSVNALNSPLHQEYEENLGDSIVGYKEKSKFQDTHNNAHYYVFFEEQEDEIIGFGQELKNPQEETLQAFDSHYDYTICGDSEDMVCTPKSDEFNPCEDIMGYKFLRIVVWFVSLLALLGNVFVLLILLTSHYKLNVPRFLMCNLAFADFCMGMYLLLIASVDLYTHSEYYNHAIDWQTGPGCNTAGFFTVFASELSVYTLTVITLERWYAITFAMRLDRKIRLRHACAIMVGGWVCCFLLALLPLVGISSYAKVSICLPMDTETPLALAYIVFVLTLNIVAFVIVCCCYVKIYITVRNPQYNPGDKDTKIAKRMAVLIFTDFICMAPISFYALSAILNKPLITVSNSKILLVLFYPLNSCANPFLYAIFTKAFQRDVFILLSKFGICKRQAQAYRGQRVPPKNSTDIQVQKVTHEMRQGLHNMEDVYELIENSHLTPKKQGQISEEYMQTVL

Row | SMILES | Potency | activity change, negative = inhibition [%]
1 | CC(=O)C1=C(O)C(=O)N(c2ccc(O)cc2)C1c1cccc(F)c1 (configuration not stated) | – | -6.31
2 | O=C(O)c1ccc(Cl)cc1Nc1nc2cc(Cl)ccc2o1 | 26.9 µM (active) | –
3 | Cc1ccc(S(=O)(=O)Oc2ccc(/C=C(/NC(=O)c3ccccc3)C(=O)Nc3ccccc3)cc2)cc1 | – | -1.41
4 | O=C1C=C(c2ccc(Cl)c(C(F)(F)F)c2)C[C@@H](c2ccc(Cl)cc2)C1 | – | -9.56
5 | O=C(CSc1nnc(-c2ccncc2)n1Cc1ccco1)Nc1nc(-c2ccccc2)cs1 | 21.3 µM (active) | –
6 | CCCCc1c(C)nc2nc(SCc3ccc(Cl)cc3)[nH]n2c1=O | 21.3 µM (active) | –
7 | Cc1nc2ccccc2n1CC(=O)N/N=C\C=C\c1ccccc1 | – | -4.49
8 | CC(C)(C)c1ccc(C(=O)CC(Sc2ccc(Cl)cc2)C(=O)O)cc1 (configuration not stated) | 37.9 µM (active) | –
9 | O=c1/c(=C/c2ccc(O)c([N+](=O)[O-])c2)sc2nc3ccccc3n12 | 3.79 µM (active) | –
10 | COc1ccc(CNCc2cc(C)c(OC)cc2C)c(OC)c1 | – | -2.56
11 | COc1ccc(CCNC2=C(Cl)C(=O)N(CCc3ccccc3)C2=O)cc1OC | 26.9 µM (active) | –
12 | COc1ccc(NS(=O)(=O)c2cc(-c3cnc(C4CC4)o3)ccc2C)cc1 | 26.9 µM (active) | –
13 | Clc1ccc(C2Nc3cccc4cccc(c34)N2)cc1 | – | -8.7
14 | Cc1ccc(-c2ccc(/C=N/N=C3/NC(=O)C(CC(=O)O)S3)o2)c([N+](=O)[O-])c1 (configuration not stated) | – | -7.03
15 | Cc1ccc(Nc2cc(C)nc3ccc(C)cc23)cc1 | – | -5.56
16 | O=S(=O)(Nc1ccc(O)c(Sc2nc3ccccc3s2)c1)c1cccc2ccccc12 | 37.9 µM (active) | –
17 | COc1cccc(NC(=O)Nc2nc(-c3ccc(OC)c(OC)c3)cs2)c1 | 15.1 µM (active) | –
18 | N#Cc1c(C(F)(F)F)cc(-c2ccc(Cl)cc2)[nH]c1=O | 10.7 µM (active) | –
19 | COc1ccc(NC(=O)/C(Cl)=C(/Cl)S(=O)Cc2ccc(Cl)cc2)cn1 (configuration not stated) | 30.1 µM (active) | –
20 | CN(C)S(=O)(=O)N1CCN(c2ccnc3cc(Cl)ccc23)CC1 | – | -7.84
21 | O=C(CSc1nnc(NC(=O)c2cccc(Br)c2)s1)NCC1CCCO1 (configuration not stated) | – | -5.53
22 | CN1/C(=C/C(=O)c2nc(S(C)(=O)=O)ncc2Cl)C(C)(C)c2ccccc21 | 21.3 µM (active) | –
23 | Nc1nc(SCC(=O)Nc2ccc([N+](=O)[O-])cc2)[nH]c(=O)c1NC(=O)c1ccc(Br)cc1 | – | -2.39
24 | CN(C)S(=O)(=O)c1ccc(C(=O)Nc2nc(-c3cccs3)cs2)cc1 | 19 µM (active) | –
25 | CCCCN1C(=O)c2ccc(C(=O)Nc3ccc(C)c(S(=O)(=O)N(C)C)c3)cc2C1=O | 23.9 µM (active) | –

Row | SMILES | Potency | activity change, negative = inhibition [%]
26 | Cc1ccnc(OC(C(=O)O)C(OCCc2ccccc2)(c2ccccc2)c2ccccc2)n1 (configuration not stated) | – | -6.8
27 | CC1CCc2c(sc(NC(=O)c3ccco3)c2C(=O)O)C1 (configuration not stated) | – | -15.3
28 | CC1CCCC(NC(=O)CN2C(=O)COc3ccccc32)C1C (configuration not stated) | – | -7.14
29 | COc1ccc(-n2nc(C(=O)NCC(=O)Nc3cc(OC)c(OC)c(OC)c3)c3ccccc3c2=O)cc1OC | – | -8.07
30 | O=C(Nc1cccc(Cl)c1)c1cc(N=Nc2ccc([N+](=O)[O-])cc2Cl)ccc1O | 0.478 µM (active) | –
31 | CCN(CC)c1ccc2nc3ccccc3[n+](CC)c2c1 | 13.5 µM (active) | –
32 | Cc1ccccc1NC(=O)C1(C)Cc2ccccc2C(=O)O1 (configuration not stated) | – | -2.25
33 | CSc1nc(-c2ccc(Cl)cc2Cl)[nH]c(=O)c1C#N | 6.75 µM (active) | –
34 | COc1ccc(-c2cn(CCCOCc3ccccc3)nn2)cc1 | – | -4.03
35 | CCOC(=O)N1CCN(C(=O)c2ccc(NS(=O)(=O)c3ccc(C)cc3)cc2)CC1 | – | -10.8
36 | CCN(CC)C(=O)Cn1c(=O)n(-c2ccccc2)c(=O)c2sccc21 | – | -6.22
37 | C=CCN(c1ccccc1)S(=O)(=O)c1ccc2[nH]cc(C(=O)NCCOC)c(=O)c2c1 | – | -10.1
38 | COc1ccc(-n2nnnc2SCC(=O)NC2CCCC2)cc1OC | – | 0.403
39 | C[C@@H](NC(=O)[C@@H]1Cc2ccccc2CN1)C(=O)NC1CCCCC1 | – | -1.93
40 | CN(C)c1ccc(/C=C/c2ccc3c4ccccc4ccc3[n+]2-c2ccccc2)cc1 | 23.9 µM (active) | –
41 | COc1ccc(-c2csc(NC(=O)c3ccccc3NS(=O)(=O)c3ccc(F)c(F)c3)n2)cc1 | 5.36 µM (active) | –
42 | COc1ccc(/C=N/n2c(C)nnc2C)c(OC)c1OC | – | -9.42
43 | COc1ccccc1CNS(=O)(=O)c1ccc(-n2cccn2)cc1 | – | -5.7
44 | O=C(O)c1ccc(NC2=C(Cl)C(=O)c3ccccc3C2=O)cc1 | 30.1 µM (active) | –
45 | O=C(NC(=S)Nc1ccccc1)c1cc(-c2ccccc2)nc2ccccc12 | – | -9.65
46 | CCCNc1c(NS(=O)(=O)c2ccc(Br)cc2)c(=O)oc2ccccc12 | – | -1.84
47 | Cc1c(C(=O)Nc2ccc3c(c2)OCCO3)sc2nc(-c3ccccc3)cn12 | 30.1 µM (active) | –
48 | COc1cc(NC(=O)C(C)C)ccc1NC(=O)c1ccco1 | – | -9.42
49 | Cc1ccc(CS(=O)(=O)c2ncc(Cl)c(C(=O)Nc3nnc(C(C)C)s3)n2)cc1 | 23.9 µM (active) | –
50 | Cn1cc(Cl)c(C(=O)N/N=C/c2ccc3c4c(cccc24)CC3)n1 | – | -4.26

Row | SMILES | Potency | activity change, negative = inhibition [%]
51 | O=C(CCc1ccccc1)N1CCN(Cc2ccc(F)cc2Cl)CC1 | – | -12.8
52 | COc1ccccc1C1CCN(c2cc(O)ccc2[N+](=O)[O-])CC1 | 37.9 µM (active) | –
53 | O=[N+]([O-])c1ccc(NC(=S)NCc2ccc(F)cc2)cc1 | 9.53 µM (active) | –
54 | O=C1C=CC(=O)N1CCCCCCN1C(=O)C=CC1=O | 37.9 µM (active) | –
55 | Cc1cc2nc(SCCOC(=O)Nc3ccc(Cl)cc3)nc(C)c2cc1C | – | -6.17
56 | COc1ccc(C(=O)c2ccccc2)c2c(O)ccc(C(=O)c3ccccc3)c12 | 12 µM (active) | –
57 | CCCN1C(=O)c2ccc(C(=O)Nc3cc(C)ccc3O)cc2C1=O | – | -0.893
58 | O=C(Cn1ncc2c([nH]c3ccccc32)c1=O)NCC1CCN(Cc2ccc(F)cc2)CC1 | – | -2.88
59 | COC(=O)c1ccc(COc2cc(O)c3c(c2)OC(C)(C)CC3=O)cc1 | 30.1 µM (active) | –
60 | COc1ccccc1C(=O)Nc1nnc(SCC(=O)NC2CCCC2)s1 | – | -5.73
61 | CCn1nc(C)c(NC(=O)/C=C/c2ccc(OC)c(COc3ccc(Br)cc3)c2)c1C | – | -15.9
62 | Cc1sc(N/N=C/c2cccnc2)nc1-c1ccccc1 | 23.9 µM (active) | –
63 | Cc1cccc(/C=C/C(=O)c2cc(Br)ccc(=O)c2O)c1 | 15.1 µM (active) | –
64 | Cc1ccccc1-n1nnnc1SC1CCOC1=O (configuration not stated) | – | 0.576
65 | O=C(NCc1cccnc1)c1nc(-c2ccccc2)n(-c2ccccc2)n1 | – | -7.43
66 | Cc1ccc(CCC(=O)NCc2ccccc2)o1 | – | -3.92
67 | NC(=O)CSc1oc(-c2ccco2)nc1S(=O)(=O)c1ccccc1 | – | -12.3
68 | COc1cccc(COc2cc3ccccc3nc2C)c1 | 23.9 µM (active) | –
69 | COc1ccc(CN2CCCN(C)CC2)c(OC)c1C | – | -4.21
70 | O=C(Nc1ccc(Cl)c(S(=O)(=O)N2CCOCC2)c1)c1ccc(OCC2CCCO2)cc1 (configuration not stated) | 15.1 µM (active) | –
71 | CCOC(=O)COc1ccccc1/C=C\[N+](=O)[O-] | 30.1 µM (active) | –
72 | O=C1NC(=S)S/C1=C\c1cc2ccccc2nc1N1CCCCC1 | 13.5 µM (active) | –
73 | O=C(CCC(=O)Nc1ccccc1)N/N=C/c1ccncc1 | – | -9.39
74 | Cc1ccc(S(=O)(=O)NC(=O)Nc2ccc(N(C)C)cc2)cc1 | 30.1 µM (active) | –
75 | COc1ccc(/C=N/NC(=O)c2ccoc2C)cc1COc1c(C)cccc1C | 12 µM (active) | –

Row | SMILES | Potency | activity change, negative = inhibition [%]
76 | CCC(C)NC(=O)CN1C(=O)CSc2ccc(S(=O)(=O)N3CCCC3)cc21 (configuration not stated) | – | -7.63
77 | O=C(Nc1nc(-c2cccs2)cs1)c1cccc(S(=O)(=O)N2CCCCCC2)c1 | – | -9.77
78 | Cc1ccc(S(=O)(=O)NCCNc2ccc([N+](=O)[O-])cc2)cc1 | – | -6.89
79 | Cc1ccccc1NC(=O)Cc1nc(COC(=O)c2cccc([N+](=O)[O-])c2)cs1 | – | -2.22
80 | C/C(=N\NC(=O)c1nnn(-c2nonc2N)c1-c1ccc(Cl)c(Cl)c1)c1ccncc1 | – | -2.3
81 | O=C(COc1ccc(Cl)cc1)Nc1nc(-c2cccs2)cs1 | 23.9 µM (active) | –
82 | CC(C)CC(=O)NC(NC(=S)Nc1sc2c(c1C#N)CCCC2)C(Cl)(Cl)Cl (configuration not stated) | 23.9 µM (active) | –
83 | CCOC(=O)c1c(NC(=O)/C=C/C(=O)O)sc(C)c1-c1ccc(C)c(C)c1 | 23.9 µM (active) | –
84 | O=C1CSc2nc3ccccc3n21 | – | -1.58
85 | COc1ccc(-c2c(C(F)(F)F)[nH]n3c(=O)cc(-c4ccccc4)nc23)cc1 | 19 µM (active) | –
86 | O=C(O)c1ccccc1NS(=O)(=O)c1cccc(-n2sc3ccccc3c2=O)c1 | 23.9 µM (active) | –
87 | O=C(N=C1SC2CS(=O)(=O)CC2N1c1ccc(F)cc1)C1CC1 (configuration not stated) | – | -2.68
88 | CCN(C(=O)CSc1nnc(-c2ccccc2)o1)c1c(N)n(Cc2ccccc2)c(=O)[nH]c1=O | – | -5.21
89 | O=c1cc(-c2ccccc2)nc2c(-c3ccccc3)c(C(F)(F)F)[nH]n12 | 6.01 µM (active) | –
90 | COc1ccc(C(=O)Nc2ccc(Cl)c(S(=O)(=O)Nc3ccccc3OC)c2)cc1 | 12 µM (active) | –
91 | Cc1ccc(S(=O)(=O)N2CCOCC2)cc1N/N=C(\C#N)c1nc2ccccc2[nH]1 | – | -10.7
92 | O=C(Cn1ncc(Cl)c(Cl)c1=O)N1CCN(S(=O)(=O)c2ccc3ccccc3c2)CC1 | 9.53 µM (active) | –
93 | O=C(NCCCN1CCOCC1)c1ccc2c(c1)N(Cc1ccc(Cl)cc1)C(=O)c1ccccc1S2=O (configuration not stated) | – | -1.04
94 | O=C(Nc1ccc(N2CCN(C(=O)c3ccccc3)CC2)cc1)c1cc2ccccc2o1 | 23.9 µM (active) | –
95 | CC(C)N(C(=O)Cn1c(-c2cccnc2)ccc(C#N)c1=O)C(C)C | – | -6.8
96 | NC(=O)c1ccc(CN2CCc3ccccc3C2)cc1 | – | 0.0288
97 | O=C1C=C(c2ccc3[nH]ccc3c2)C[C@@H](c2ccc(Cl)cc2)C1 | – | -9.05
